An excerpt weighted towards active compounds, which were near 2.9% of everything screened.
GLP1R cytotox: cytotoxicity counter-screen for GLP-1 receptor inverse agonists | HEK293 cAMP-luciferase reporter cells, luminescence, 24 h | Potency, µM (doses to about 38.3 µM), inactives show at the highest dose activity change, negative = inhibition, actives largely listed as inhibitors | actives 0.13% (n = 410,000);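 further: loss of luciferase light is scored as toxicity; potency means the concentration at half of the fitted maximal effect; on the % scale 0 is the no-effect control and ±100 the full control effect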
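Seeding density was 200 cells/uL; after overnight-length (12 h) culture, 23 nL compounds went on for 24 h at 37 °C. Readout used a luciferase detection reagent, luminescence taken after 12 min at room temperature.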
GLP-1R agonist: agonists of human GLP-1 receptor; actives 0.007% (n = 380,000); P43220; HEK293 GLP-1R CRE-luciferase, luminescence, 4-6 h; cells express a hypersensitive GLP-1R form; Potency, µM (titrated, usually from 45.6 µM), for inactives: at the highest dose activation, usual class: activators; AID 624172; further: potency means the concentration at half of the fitted maximal effect; % of control where 0% means no effect
Target sequence (P43220 whole entry, looked up): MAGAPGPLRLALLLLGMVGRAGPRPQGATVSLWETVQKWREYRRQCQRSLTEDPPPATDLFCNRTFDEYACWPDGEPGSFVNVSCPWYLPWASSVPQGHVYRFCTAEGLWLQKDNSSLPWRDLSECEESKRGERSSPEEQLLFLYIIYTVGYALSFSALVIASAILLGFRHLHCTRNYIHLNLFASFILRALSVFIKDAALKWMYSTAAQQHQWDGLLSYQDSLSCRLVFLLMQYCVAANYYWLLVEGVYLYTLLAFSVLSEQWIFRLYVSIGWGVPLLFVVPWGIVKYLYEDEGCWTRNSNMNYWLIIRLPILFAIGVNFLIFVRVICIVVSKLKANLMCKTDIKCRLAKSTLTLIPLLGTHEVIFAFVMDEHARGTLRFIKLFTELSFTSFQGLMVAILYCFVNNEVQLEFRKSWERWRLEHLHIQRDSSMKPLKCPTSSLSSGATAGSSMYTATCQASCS
ClpP mod: qHTS Assay for Activators of ClpP; ATP-dependent Clp protease proteolytic subunit (Bacillus subtilis (strain 168)), P80244; actives 1.9% (n = 340,000); Potency, µM (titrated, usually from 57.5 µM), inactives show at the top dose activity change, negative = active; purified B. subtilis ClpP, FRET peptide cleavage, 20 min; active means well fitted falling curve with a large enough effect; inconclusive means small, poorly fitted or top-dose-only effect; inactive means no such curve, though single readings can be large or run the other way; further: potency means the concentration at half of the fitted maximal effect; the source files actives as falling curves though it sought activators and does not explain the sign; nearly all actives have a fitted effect of over 65% in size
Target sequence (P80244 whole entry, looked up): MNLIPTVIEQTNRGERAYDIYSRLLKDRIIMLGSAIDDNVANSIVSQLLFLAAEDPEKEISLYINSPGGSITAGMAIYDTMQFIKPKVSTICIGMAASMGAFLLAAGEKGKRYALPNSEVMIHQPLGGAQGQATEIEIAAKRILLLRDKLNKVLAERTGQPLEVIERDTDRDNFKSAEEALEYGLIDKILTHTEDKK
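ClpP 10 microg/mL final, pH 8 Tris/KCl buffer with BSA, glycerol, Tween-20; compound pinned in; FRET-FV substrate; RT 20 min; Ex320/Em430; ΔFRET vs ADEP 5.8 microM, DMSO, no enzyme.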
GLP1R inv ag: inverse agonists of human GLP-1 receptor | HEK293 GLP-1R CRE-luciferase, luminescence, 24 h; GLP-1R form is constitutively active | Potency, µM (doses to about 38.3 µM), for the others: top-dose activity change, negative = inhibition, usual class: inhibitors | AID 624417 | actives 1.6% (n = 410,000) | P43220; further: potency means the concentration at half of the fitted maximal effect; on the % scale 0 is the no-effect control and ±100 the full control effect; nearly all actives have a fitted effect of over 55% in size
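GLP-1R inverse agonism mode: basal reporter luminescence in engineered HEK293 cells measured after one day of compound exposure at 37 deg C, with a 12 min room-temperature detection step.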
LDHA block: LDHA (human) enzyme inhibition. purified LDHA, NADH/diaphorase-resazurin fluorescence; active compounds read low. P00338. AID 1347041. activity change, % (values are at about 110 or 230 µM). actives 0.15% (n = 480,000); in the data active means activity change below about -30%; inconclusive means mostly about -25% to -30%;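 further: plate controls were DMSO wells for no effect and wells without enzyme for full effect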
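LDH5 2 nM; NADH 0.06 mM, pyruvate 0.2 mM; 200 mM Tris pH 7.4, EDTA, Tween-20; 5 min RT. Detection: diaphorase 0.133 mg/mL + resazurin 37 µM, fluorescence ex540/em590 at 0 and 20 min; normalized to enzyme-free and DMSO wells.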
p53 reactivator: mutant p53 re-activation in reporter cells; H1299 p53-A138V BP100-luciferase reporter, luminescence, 24 h; Potency, µM (highest dose often 92.2 µM), for the others: at the top dose activity change, positive = activation, actives largely listed as activators; actives 0.063% (n = 320,000); AID 504706; further: potency means the concentration at half of the fitted maximal effect; % of control where 0% means no effect; nearly all actives have a fitted effect of over 45% in size
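p53-null H1299 cells stably carrying temperature-sensitive p53-A138V and a BP100-luciferase reporter were pinned with compounds (4-point, 1:5 series) and held 24 hrs at 37 deg C. Luminescence was read 10 min after detection reagent.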
* marks the source's active call; other numbers are inactive results; u = inconclusive; x = no result given; [ ] = remark or other dose. Unless noted, the call rests on the fitted dose curve; in most records, active means well fitted curve in the direction sought with a large enough effect; inconclusive means small, poorly fitted or top-dose-only effect, or another doubt; inactive means no such curve, though single readings can be large; an effect the other way counts as inactive or inconclusive.

SMILES	GLP1R cytotox	GLP-1R agonist	ClpP mod	GLP1R inv ag	LDHA block	p53 reactivator
CCOC(=O)Cn1nc(-c2ccccc2)ccc1=O	2%	4%	-9%	0%	1	-1%
COc1ccc(CNC(=O)C(C)N2CCN(S(=O)(=O)c3ccccc3F)CC2)cc1 (centres undefined)	-15%	9%	2%	-5%	0	7%
CCN1CCN(c2ccc(C(=O)O)cc2NS(=O)(=O)c2ccccc2)CC1	x	x	x	x	8	x
COCCCNC(=O)CC(NS(=O)(=O)c1ccc(C)cc1)c1ccc(OC)cc1 (centres undefined)	-1%	-8%	0%	1%	1	-4%
Cc1nc(NCCO)c(C#N)c2c1COC(C)(C)C2	-6%	1%	22µM*	6%	-8	3%
CN1C(=O)c2ccccc2N(C)C1c1cccs1 (centres undefined)	78%	0%	20µM*	-12%	5	3%
CC(C)C(NS(=O)(=O)c1ccccc1)C(=O)OCc1cc([N+](=O)[O-])cc2c1OCOC2 (centres undefined)	-16%	20%	32µM*	-22%	-2	4%
Cc1cccn2c(=O)nc(SCC(=O)N3CC(C)OC(C)C3)nc12 (centres undefined)	3%	-5%	32µM*	36%	-3	-3%
COc1cc(CN2CCN(C3CCC3)CC2CCO)cc(OC)c1 (centres undefined)	1%	-1%	-10%	-9%	-3	u
Cc1cccc(-c2ccc3[nH]c4c(c3c2)CCN2C[C@@H]([C@H](C)O)[C@@H](N(C)C(=O)NC3CCCCC3)C[C@@H]42)c1	12%	-2%	-11%	u	3	x
COc1cccc(C(=O)NCC2OCCc3ccccc32)c1 (centres undefined)	4%	x	-4%	10%	-7	x
Cc1nc(NC(=O)COC(=O)C(NC(=O)c2ccco2)C(C)C)c(Cl)cc1Cl (centres undefined)	-7%	-2%	0%	3%	-5	7%
CCCCCCSc1ccc([C@H]2N[C@@](C)(C(=O)OC)[C@H]3C(=O)N(CC)C(=O)[C@@H]23)cc1	0%	25%	-11%	10µM*	3	-6%
CCCNC(=O)C1CCCN1S(=O)(=O)c1cccc2cc(C)cnc12 (centres undefined)	x	x	x	x	-6	x
COc1ccc(-c2cc(-c3ccccc3)c(C#N)c(SCC(O)CS(=O)(=O)Cc3ccc(Cl)cc3)n2)cc1 (centres undefined)	13%	x	4%	-20%	3	x
Cc1nc2cc(-c3cccs3)[nH]n2c(=O)c1C	1%	-1%	14µM*	14%	4	x
O=C(Cn1cc(SCc2cccc(C(F)(F)F)c2)c2ccccc21)N1CCCCCC1	5%	x	2%	7.9µM*	2	x
CC(=O)c1sc(Nc2ccc(C)cc2)nc1C	-9%	0%	x	-5%	-8	3%
COc1ccc(OCC(O)Cn2c(=N)n(Cc3ccccc3)c3ccccc32)cc1 (centres undefined)	7.9µM*	-20%	4%	u	-1	-13%
Clc1ccc2c(c1)C(N1CCNCC1)Cc1ccccc1S2 (centres undefined)	-10%	-16%	-8%	8.9µM*	-1	-22%
Cc1cc(C)nc(SCC(=O)c2ccc([N+](=O)[O-])cc2)n1	-8%	0%	-4%	5%	-5	0%
O=C1c2cccc(OCC(=O)N3CCCc4ccccc43)c2CCN1Cc1cccnc1	21%	6%	2%	-15%	-3	-5%
CCN1c2cc(C)ccc2-n2cccc2C12CCN(C(=O)Nc1cccc(OC)c1)CC2	x	x	x	x	7	x
O=C(Oc1csc(=S)n1C(=O)c1ccccc1)c1ccccc1	3%	-9%	8.9µM*	0%	-13	-3%
Cc1ccsc1CNC1C2CC3CC(C2)CC1C3 (centres undefined)	1%[7.66 µM]	1%	22µM*	-1%[7.66 µM]	-8	-5%
SMILES	GLP1R cytotox	GLP-1R agonist	ClpP mod	GLP1R inv ag	LDHA block	p53 reactivator
COc1cc(/C=N/Nc2nc3c(c(=O)n(C)c(=O)n3C)n2Cc2ccccc2)ccc1OC(=O)c1ccco1	-22%	18%	32µM*	1%	1	24%
COC(=O)/C=C/c1ccccc1S(=O)(=O)N(Cc1ccccc1)Cc1ccco1	-30%	5%	-1%	2.2µM*	-3	5%
COC(=O)c1c(N)n(-c2ccc(N3CCOCC3)cc2)c2nc3ccccc3nc12	x	x	x	x	x	2%
O=C(CCc1c[nH]c2ccccc12)Nc1ccc(S(=O)(=O)Nc2ncccn2)cc1	6%	0%	32µM*	0%	-4	2%
Cc1ccc(C)c(Cc2c(C)nc3c(C(=O)N4CCOCC4)cnn3c2C)c1	-5%	-1%	28µM*	0%	-1	-28%
Cc1ccc(OCCn2cc(/C=C3\C(=O)NN(c4ccccc4)C3=O)c3ccccc32)cc1	-8%	0%	18µM*	0%	-5	1%
CC(C(=O)Nc1nccs1)c1ccc([N+](=O)[O-])cc1 (centres undefined)	6%	-2%	-1%	u	2	-6%
O=C(O)CCc1ccc(-c2ccccc2)n1CC1CCCO1 (centres undefined)	11%	1%	u	16%	-1	4%
COc1ccc(N(CC(=O)Nc2cc(C)ccc2C)S(=O)(=O)c2ccccc2[N+](=O)[O-])c(OC)c1	0%	5%	x	-16%	-3	0%
Cc1ccccc1Nc1nc(NCc2ccco2)c2ccccc2n1	u	-1%	x	4µM*	11	u
C=C(C)COc1ccc(-c2ncncc2Oc2ccc(OC)cc2)c(O)c1	30%	-1%	-3%	10µM*	6	18%
CCOC(=O)c1cccnc1SCc1cc(=O)n2ccccc2n1	-23%	u	32µM*	0%	-7	u
O=C(N/N=C/c1ccc2cccc(OCc3ccccc3)c2n1)c1ccc(Br)cc1	-16%	-10%	4µM*	-22%	-7	3%
COC(=O)C1=C(C)Nc2nnnn2C1c1ccccc1Cl (centres undefined)	-2%	2%	-6%	-2%	-5	-12%
O=C(O)c1cc(-c2ccccc2)on1	11%	-5%	1%	1%	-14	5%
COc1cccc(-c2ccc(NC(=O)C3CCCN(Cc4cccc(C)n4)C3)cc2)c1 (centres undefined)	u	17%	0%	u	-1	x
O=C(CNC(=O)C1COc2ccccc2O1)N/N=C\c1ccc(Br)cc1 (centres undefined)	3%	13%	-2%	10µM*	-5	-2%
COCc1cc(=O)n2[nH]c(-c3ccccc3)cc2n1	-7%	-5%	25µM*	21%	6	u
Cc1ccc(C(=O)N(CCCN(C)C)c2nc3ccc(Cl)cc3s2)cc1C	u	17%	x	6.3µM*	7	7%
CN(CC/C=C1/c2ccccc2CSc2ccccc21)CCCO	u	2%	0%	5.6µM*	-1	-12%
